Several values for one entry are separate records, joined by “and”; a condition that tells them apart may be missing. Equal entries are not always repeated. Results filed as inconclusive are left out. Some compounds were tested as several samples or in several runs, with calls that do not always agree. Activity calls are given as the source filed them. Unless noted, calls come from the whole dose curve.
Assays:
[1] = qHTS assay to identify small molecule antagonists of the sonic hedgehog signaling (Shh) pathway (AID 1259369); note: nearly all actives have a fitted effect of over 45% in size
Summary of the method: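 For antagonist detection, the reporter line received test compounds together with conditioned medium, incubated 24hr at 37 C, 5% CO2, then luminescence was recorded following 30min room-temperature luciferase reagent incubation.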

[2] = target: Estrogen receptor beta (Homo sapiens) (UniProt Q92731); test: qHTS assay to identify small molecule agonists of the estrogen receptor beta (ER-beta) signaling pathway (AID 1259377; active = well fitted activation curve with a large enough effect in the signal ratio in the repeat runs, not every such curve was filed as active; the % refers to the signal ratio)
Sequence of Estrogen receptor beta (Homo sapiens) (Q92731 whole entry, looked up): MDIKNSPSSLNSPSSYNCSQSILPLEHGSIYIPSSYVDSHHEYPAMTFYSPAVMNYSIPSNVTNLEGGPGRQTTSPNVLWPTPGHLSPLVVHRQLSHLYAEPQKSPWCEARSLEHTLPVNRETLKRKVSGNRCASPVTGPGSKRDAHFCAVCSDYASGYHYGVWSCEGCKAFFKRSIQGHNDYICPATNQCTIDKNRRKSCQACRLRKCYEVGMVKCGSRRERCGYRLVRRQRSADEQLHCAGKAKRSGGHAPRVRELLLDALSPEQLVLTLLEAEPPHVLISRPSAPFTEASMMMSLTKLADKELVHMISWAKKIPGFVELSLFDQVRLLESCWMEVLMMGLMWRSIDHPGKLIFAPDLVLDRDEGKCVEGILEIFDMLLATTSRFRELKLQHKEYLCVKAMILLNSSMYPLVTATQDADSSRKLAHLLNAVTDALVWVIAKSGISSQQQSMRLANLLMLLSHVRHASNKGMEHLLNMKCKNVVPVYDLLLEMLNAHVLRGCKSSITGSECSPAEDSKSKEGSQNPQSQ
Summary of the method: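 ER-beta-UAS-bla HEK293T cells in medium with 2% charcoal-stripped FBS were exposed to compounds for 16 h at 37C. Beta-lactamase reporter activity was read as fluorescence after 2 h with LiveBLAzer B/G FRET substrate at room temperature.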

[3] = qHTS assay to identify small molecule agonists of the androgen receptor (AR) signaling pathway in the presence of an antagonist - cell viability counter screen (AID 1259379; active = well fitted curve in the direction sought with a large enough effect in the repeat runs; an effect the other way counts as inactive or inconclusive;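 note: MDA-kb2 human breast cancer cells carrying an MMTV luciferase reporter; series mostly up to about 92 µM; nearly all actives have a fitted effect of over 25% in size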)
Summary of the method: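 Seed MDA-kb2 at 3,000 cells/well; incubate 5 hr, 37C, 0% CO2. Add nilutamide to 3.0uM final, then pin compounds at 15 concentrations. Incubate 16 hr. Add CellTiter-Fluor at 15 hr, read fluorescence after 1 hr.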

[4] = qHTS assay to identify small molecule agonists of the estrogen receptor beta (ER-beta) signaling pathway - cell viability counter screen (AID 1259380; active = well fitted curve in the direction sought with a large enough effect in the repeat runs; an effect the other way counts as inactive or inconclusive; note: nearly all actives have a fitted effect of over 30% in size; note: potency is the fitted concentration of half-maximal effect)
Summary of the method: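 CellTiter-Glo read, 30 min RT, same wells as bla assay; cells ER-beta-UAS-bla HEK293T; 16 hr compound, 37C; medium 2% charcoal-stripped FBS.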

[5] = qHTS assay to identify small molecule antagonists of the estrogen receptor beta (ER-beta) signaling pathway - cell viability counter screen (AID 1259382; active = well fitted curve in the direction sought with a large enough effect in the repeat runs; an effect the other way counts as inactive or inconclusive; note: series mostly up to about 92 µM; nearly all actives have a fitted effect of over 55% in size)
Summary of the method: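 In this multiplexed counter screen, cells were seeded at 2,000 per well in medium with 2% charcoal-stripped FBS and incubated 6 hr before compound and 1nM final E2 were added. Sixteen hours later, ATP-based luminescence reported viability.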

[6] = target: Estrogen receptor (Homo sapiens) (UniProt P03372); test: qHTS assay to identify small molecule agonists of the estrogen receptor alpha (ER-alpha) signaling pathway in the presence of an antagonist (AID 1259383); note: nearly all actives have a fitted effect of over 15% in size; note: potency is the fitted concentration of half-maximal effect; for activation: top concentration of the series differs between compounds
Sequence of Estrogen receptor (Homo sapiens) (P03372 whole entry, looked up): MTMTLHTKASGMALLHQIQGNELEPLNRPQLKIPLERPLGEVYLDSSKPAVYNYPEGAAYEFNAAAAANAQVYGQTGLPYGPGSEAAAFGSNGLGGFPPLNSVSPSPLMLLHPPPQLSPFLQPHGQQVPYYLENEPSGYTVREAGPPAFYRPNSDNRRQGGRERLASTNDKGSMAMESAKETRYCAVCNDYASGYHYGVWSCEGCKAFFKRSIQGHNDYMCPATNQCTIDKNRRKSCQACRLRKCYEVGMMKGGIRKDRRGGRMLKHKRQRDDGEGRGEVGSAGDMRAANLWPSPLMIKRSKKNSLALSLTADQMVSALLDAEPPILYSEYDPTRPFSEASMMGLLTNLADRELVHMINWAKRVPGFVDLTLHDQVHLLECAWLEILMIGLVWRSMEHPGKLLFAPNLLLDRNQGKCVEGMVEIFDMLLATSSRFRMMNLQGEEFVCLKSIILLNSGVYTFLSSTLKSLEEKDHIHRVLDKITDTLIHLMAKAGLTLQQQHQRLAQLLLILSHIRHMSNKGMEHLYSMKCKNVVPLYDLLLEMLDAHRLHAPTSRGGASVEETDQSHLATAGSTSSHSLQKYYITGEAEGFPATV
Summary of the method: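 Stably transfected VM7Luc4E2 reporter cells, kept 5 days in charcoal-stripped serum, received ICI-182,780 at 10.0nM final before compound addition. Following 22hr incubation at 37C and 5% CO2, luciferase signal was read by luminescence.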

[7] = target: Estrogen receptor beta (Homo sapiens) (UniProt Q92731); test: qHTS assay to identify small molecule antagonists of the estrogen receptor beta (ER-beta) signaling pathway (AID 1259378; active = well fitted inhibition curve with a large enough effect in the signal ratio in the repeat runs, not every such curve was filed as active; the % refers to the signal ratio)
Summary of the method: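 ER-beta-UAS-bla HEK293T (GripTite) cells in 2% charcoal-stripped FBS medium were preincubated 6 hr at 37C, dosed with compound, then stimulated with 1 nM E2 (final) for 16 hr; beta-lactamase reporter read by B/G FRET fluorescence after 2 hr substrate loading.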

[8] = qHTS assay to identify small molecule agonists or antagonists of the thyroid stimulating hormone receptor (TSHR) signaling pathway - wild type cell line counter screen (AID 1259384)
Summary of the method: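 Wild-type HEK293 cells were plated 18 h at 37 C/5% CO2, pin-dosed with compound plus Ro20-1724 medium, held 30 min at room temperature, then given cAMP-d2 and anti-cAMP-cryptate; fluorescence was read after 1 h. Fifteen concentrations, triplicate.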

[9] = target: Androgen receptor (Homo sapiens) (UniProt P10275); test: qHTS assay to identify small molecule agonists of the androgen receptor (AR) signaling pathway in the presence of an antagonist (AID 1259381); note: nearly all actives have a fitted effect of over 15% in size
Sequence of Androgen receptor (Homo sapiens) (P10275 whole entry, looked up): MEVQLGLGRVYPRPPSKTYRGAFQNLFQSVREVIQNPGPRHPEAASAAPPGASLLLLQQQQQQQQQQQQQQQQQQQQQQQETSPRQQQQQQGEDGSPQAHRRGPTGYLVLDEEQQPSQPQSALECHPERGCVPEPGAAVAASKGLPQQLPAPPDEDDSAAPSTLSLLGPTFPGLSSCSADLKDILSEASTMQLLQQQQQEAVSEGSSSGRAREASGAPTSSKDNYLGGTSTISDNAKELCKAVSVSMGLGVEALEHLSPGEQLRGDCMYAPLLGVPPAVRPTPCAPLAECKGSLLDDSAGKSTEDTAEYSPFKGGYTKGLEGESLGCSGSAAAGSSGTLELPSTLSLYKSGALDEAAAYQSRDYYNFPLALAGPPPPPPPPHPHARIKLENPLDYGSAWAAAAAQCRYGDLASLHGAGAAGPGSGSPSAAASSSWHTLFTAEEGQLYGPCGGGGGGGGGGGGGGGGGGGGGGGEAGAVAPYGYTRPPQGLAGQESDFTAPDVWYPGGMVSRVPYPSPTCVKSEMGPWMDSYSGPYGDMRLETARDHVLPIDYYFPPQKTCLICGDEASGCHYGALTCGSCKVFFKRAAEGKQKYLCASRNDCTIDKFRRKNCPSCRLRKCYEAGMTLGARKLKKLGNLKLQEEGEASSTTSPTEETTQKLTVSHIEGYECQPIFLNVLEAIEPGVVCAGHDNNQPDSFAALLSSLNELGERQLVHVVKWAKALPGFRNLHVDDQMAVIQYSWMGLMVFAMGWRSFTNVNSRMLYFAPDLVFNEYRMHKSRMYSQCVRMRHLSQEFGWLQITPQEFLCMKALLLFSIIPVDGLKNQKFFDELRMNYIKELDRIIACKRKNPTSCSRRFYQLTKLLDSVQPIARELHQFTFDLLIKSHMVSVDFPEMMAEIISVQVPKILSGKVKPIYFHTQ
Summary of the method: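 Test compounds at 15 concentrations were incubated for 16hr with MDA-kb2 reporter cells in presence of 3.0uM nilutamide (final). Signal: ONE-Glo luciferase luminescence.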

[10] = target: Thyrotropin receptor (Homo sapiens) (UniProt P16473); test: qHTS assay to identify small molecule antagonists of the thyroid stimulating hormone receptor (TSHR) signaling pathway (AID 1259385); note: nearly all actives have a fitted effect of over 20% in size
Sequence of Thyrotropin receptor (Homo sapiens) (P16473 whole entry, looked up): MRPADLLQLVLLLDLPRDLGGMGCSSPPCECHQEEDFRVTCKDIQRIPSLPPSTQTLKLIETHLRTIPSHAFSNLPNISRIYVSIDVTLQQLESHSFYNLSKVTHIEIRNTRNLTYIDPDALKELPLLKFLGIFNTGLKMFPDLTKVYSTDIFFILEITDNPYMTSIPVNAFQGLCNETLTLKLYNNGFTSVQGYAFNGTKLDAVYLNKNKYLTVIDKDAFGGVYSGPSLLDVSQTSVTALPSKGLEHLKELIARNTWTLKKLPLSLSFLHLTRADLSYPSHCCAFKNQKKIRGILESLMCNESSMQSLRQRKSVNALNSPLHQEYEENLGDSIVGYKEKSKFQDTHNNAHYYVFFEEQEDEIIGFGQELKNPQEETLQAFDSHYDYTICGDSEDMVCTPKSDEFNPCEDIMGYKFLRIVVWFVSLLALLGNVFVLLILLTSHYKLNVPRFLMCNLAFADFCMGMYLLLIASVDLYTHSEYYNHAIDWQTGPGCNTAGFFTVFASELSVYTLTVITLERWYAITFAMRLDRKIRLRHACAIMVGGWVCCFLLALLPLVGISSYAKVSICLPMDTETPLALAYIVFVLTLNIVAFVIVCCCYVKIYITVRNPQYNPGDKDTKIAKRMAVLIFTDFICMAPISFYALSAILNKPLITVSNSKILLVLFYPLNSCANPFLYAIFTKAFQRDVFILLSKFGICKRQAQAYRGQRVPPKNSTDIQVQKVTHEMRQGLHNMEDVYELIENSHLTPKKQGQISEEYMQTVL
Summary of the method: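 TSHR-HEK293 cells were plated and held 18 h at 37C/5% CO2, then given compound plus Ro20-1724 and stimulated with TSH at 1.5 ng/mL final. After 30 min at room temperature, cAMP was detected with cAMP-d2/anti-cAMP-cryptate (1 h) by fluorescence.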
% is set by controls: 0 for no effect and ±100 for the full control effect.

CCCCCCCC(=O)O
inactive: Potency [1] | Potency [2] | Potency [3] | Potency [4] | Potency [5]
26.3 µM (active) and inactive: Potency [6]

COc1cc(NC(=O)CC(C)=O)c(OC)cc1Cl
inactive: Potency [1] | Potency [2] | Potency [7] | Potency [3] | Potency [4] | Potency [5] | Potency [6] | Potency [8]

CCc1cccc(O)c1
inactive: Potency [1] | Potency [2] | Potency [3] | Potency [4] | Potency [5] | Potency [6] | Potency [8]

CC(C=O)Cc1ccc(C(C)(C)C)cc1 (stereo not given)
inactive: Potency [1] | Potency [2] | Potency [3] | Potency [4] | outcome [9] | Potency [5] | Potency [8]

C=CC(=O)NCOCCCC
inactive: Potency [1] | Potency [2] | Potency [7] | Potency [3] | Potency [4] | Potency [5] | Potency [6]

CCCCCCCCCCCC(=O)N(C)CC(=O)O
inactive: Potency [1] | Potency [2] | activity, negative = inhibition [7] 1.54% [at 8.39 µM] | Potency [3] | activity change, negative = cytotoxicity [4] -3.5% [at 8.39 µM] | Potency [5] | Potency [6] | Potency [8] | Potency [10]

O=C1C(N(CO)C(=O)NCO)N(CO)C(=O)N1CO (stereo not given)
inactive: Potency [1] | Potency [2] | Potency [7] | Potency [3] | Potency [4] | Potency [5] | Potency [6] | Potency [8] | Potency [10]

CC(C)(CO)CO
inactive: Potency [1] | Potency [2] | Potency [7] | Potency [3] | Potency [4] | outcome [9] | Potency [5] | Potency [6] | Potency [8] | Potency [10]

C[n+]1ccn(CCO)c1
inactive: Potency [1] | Potency [2] | Potency [3] | Potency [4] | Potency [5]

CCCN(CCC)C(=O)SCC
inactive: Potency [1] | Potency [2] | Potency [3] | Potency [4] | outcome [9] | Potency [5] | Potency [6] | Potency [8]

CCCCCCCCCCCCCC(=O)O
active: Potency [4] 43.1 µM and 61.1 µM
inactive: Potency [1] | Potency [2] | Potency [7] | Potency [3] | Potency [5] | Potency [6] | Potency [8]

OCC(CO)(CO)CO
inactive: Potency [1] | Potency [2] | Potency [3] | Potency [4] | Potency [5] | Potency [6] | Potency [8]

OCC(O)CS (stereo not given)
inactive: Potency [1] | Potency [2] | Potency [3] | Potency [4] | outcome [9] | Potency [5] | Potency [6] | Potency [8] | Potency [10]

— PubChem BioAssay (Tox21)
